Screening results (PubChem)
In the library only some 4.2% were active in any assay of this set; here they are far more common.
MITF act: increases MITF-driven TRPM1 promoter luciferase signal; AID 588334; SK-MEL-5 TRPM1-promoter luciferase, 24 h; % of positive control, neutral wells = 0; activation, % at 12.5 µM; actives 0.75% (n = 300,000);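 active = mean activation of at least 80% with every replicate also reaching 80%; inconclusive = mean reaches 80% but some replicate falls short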;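 note: 0% = neutral control wells and 100% = parthenolide positive control wells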
Wnt act: activators of Wnt/beta-catenin signaling; AID 743398; actives 1.2% (n = 300,000); Wnt/beta-catenin reporter cell assay, activator, plate reader; activation, % at 9.35 µM; in the data active = activation above about 30%, passing the limit was not always enough; inconclusive = no clear call, values can overlap the other calls;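 note: 0% = neutral control wells and 100% = positive control wells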
FXN GAA850 act: increases GAA850 frataxin promoter reporter activity. HEK293 lucGAA850 FXN promoter luciferase reporter, 24 h; percent of 10 µM SAHA response. activation, % at 6 µM. actives 0.56% (n = 360,000). AID 540364;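 active = activation above the average of all compounds screened plus 3 SD, cutoff fixed separately per campaign, cut at about 7.5% in these data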;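 note: 0% = DMSO wells and 100% = 10 µM SAHA wells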
AHR act: activators of human aryl hydrocarbon receptor. activation, % at 5 µM. AHR-responsive luciferase reporter cells, luminescence. P35869. actives 2.5% (n = 320,000); in the data active = activation above about 47%;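 note: 0% = vehicle wells and 100% = reference agonist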
Target sequence (P35869 whole entry, looked up): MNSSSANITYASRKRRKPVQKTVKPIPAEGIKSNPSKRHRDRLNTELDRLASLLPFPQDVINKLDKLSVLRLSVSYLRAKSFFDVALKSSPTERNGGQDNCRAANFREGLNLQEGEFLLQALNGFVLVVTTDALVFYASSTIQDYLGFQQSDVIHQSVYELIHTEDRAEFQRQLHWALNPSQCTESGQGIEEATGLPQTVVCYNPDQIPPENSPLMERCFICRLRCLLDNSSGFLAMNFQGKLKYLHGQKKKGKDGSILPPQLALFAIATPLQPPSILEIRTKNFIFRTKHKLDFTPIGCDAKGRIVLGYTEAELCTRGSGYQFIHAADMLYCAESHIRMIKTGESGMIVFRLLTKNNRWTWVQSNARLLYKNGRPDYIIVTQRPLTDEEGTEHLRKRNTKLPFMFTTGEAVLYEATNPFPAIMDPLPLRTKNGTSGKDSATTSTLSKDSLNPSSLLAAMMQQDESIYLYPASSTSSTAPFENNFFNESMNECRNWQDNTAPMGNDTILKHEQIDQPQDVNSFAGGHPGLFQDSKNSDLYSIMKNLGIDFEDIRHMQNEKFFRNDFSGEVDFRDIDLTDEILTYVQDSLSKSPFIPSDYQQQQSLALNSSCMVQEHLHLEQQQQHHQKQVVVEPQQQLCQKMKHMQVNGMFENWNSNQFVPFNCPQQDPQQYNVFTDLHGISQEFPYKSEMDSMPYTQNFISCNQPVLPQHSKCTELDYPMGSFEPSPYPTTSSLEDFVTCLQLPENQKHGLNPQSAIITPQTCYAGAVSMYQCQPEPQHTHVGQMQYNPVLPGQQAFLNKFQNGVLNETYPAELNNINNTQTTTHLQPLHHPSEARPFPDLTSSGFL
esBAF inh: SWI/SNF esBAF complex inhibition | mouse ES cells, Bmi1-luciferase knock-in reporter, 24 h; 100% = twice the neutral-well signal | reporter increase, % at 12.5 µM | actives 2% (n = 350,000); in the data active = activation above about 40%; inconclusive = no clear call, values can overlap the other calls;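 note: 0% = median of the plate's neutral control wells and 100% = double that signal; a rise in the Bmi1 reporter signal indicates esBAF inhibition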
GAA30 counter: GAA30 FXN promoter activation counter-screen; shares compounds with FXN GAA850 act; HEK293 lucGAA30 FXN promoter luciferase, 24 h; DMSO = 0%, 5 µM ipriflavone = 100%; activation, % at 6 µM; actives 66% (n = 1,900);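 active = mean activation above the mean of solvent-only control wells plus 3 SD, cut at about 22% in these data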;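 note: counterscreen of GAA850 promoter hits where activity marks nonselective or luminescence artifacts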
FXN GAA850 conf: GAA850 FXN promoter activation confirmation. shares compounds with FXN GAA850 act. activation, % at 6 µM. AID 588351. HEK293 lucGAA850 FXN promoter luciferase reporter, 24 h; 100% = activation by SAHA. actives 86% (n = 1,900);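 active = mean activation above a set limit taken from the primary screen, cut at about 8% in these data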;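 note: 0% = DMSO wells and 100% = 10 µM SAHA wells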
Starred values were filed as active, the others as inactive; ? = inconclusive; . = no result given.

SMILES	MITF act	Wnt act	FXN GAA850 act	AHR act	esBAF inh	GAA30 counter	FXN GAA850 conf
CCNc1nc(N)nc(Oc2ccc(OCCOc3ccc(Cl)cc3Cl)nn2)n1	4.4	.	12.6*	-0.8	-4.0	15.8	8.6*
CCCNC(=O)N1C[C@@H](O)COC[C@H]2O[C@@H](CC(=O)NCc3ccncn3)CC[C@@H]21	.	.	.	.	-2.5	.	.
CC(C)NC(=O)N(C)C[C@H]1Oc2c(NC(=O)Nc3ccc(F)cc3)cccc2C(=O)N([C@H](C)CO)C[C@H]1C	.	.	.	.	5.4	.	.
COc1ccc(NC(=O)Nc2ccc3c(c2)CC(=O)N([C@H](C)CO)C[C@@H](C)[C@H](CN(C)S(=O)(=O)c2ccc(Cl)cc2)O3)cc1	.	.	.	.	-5.9	.	.
COC(=O)CN(c1c(C)cccc1C)S(C)(=O)=O	-6.4	.	1.5	0.1	-0.9	.	.
N#CC(=C1CCCC1)c1nc(-c2ccccc2O)cs1	67.5	.	2.4	16.8	.	.	.
Nc1ccc(-c2nc3ncccc3o2)c(Cl)c1	43.4	42.3*	8.7*	2.0	?	108.2*	41.4*
CN(C)CCn1c(=O)n(-c2cccc(Cl)c2)c(=O)c2c3c(sc21)CCCCC3	.	-0.6	13.4*	-0.7	-5.8	21.9*	13.4*
CSc1ncccc1C(=O)NC(C)CCc1ccccc1 (stereo unspecified)	-1.1	0.6	-0.6	-0.2	-0.3	.	.
COc1ccc(-c2nc3ccccc3s2)cc1NC(C)=O	67.7	36.0*	8.4*	57.1*	38.9	123.5*	39.6*
C[C@H]1CN([C@@H](C)CO)C(=O)c2cccc(NC(=O)c3cnccn3)c2O[C@H]1CN(C)C(=O)NC1CCCCC1	.	.	.	.	0.9	.	.
O=C(O)c1ccc(N/N=C/C(Br)=C/c2ccccc2)cc1	60.4	27.0	10.0*	7.3	74.3*	81.8*	35.9*
Cn1ccnc1SCC(=O)c1c(N)n(C)c(=O)n(C)c1=O	8.6	-3.5	1.2	14.7	-5.7	.	.
CCOP(=O)(Nc1cccc2oc(=O)c3ccccc3c12)OCC	12.6	1.5	7.8*	.	23.0	25.2*	17.5*
COc1ccc(S(=O)(=O)N(C)CC(=O)Nc2ccc3c(c2)OCO3)cc1	6.7	.	0.1	5.6	-3.3	.	.
O=C(Nc1ccccc1F)N[C@H]1CC[C@@H](CCNC(=O)C2CCCCC2)O[C@H]1CO	.	.	.	.	-0.6	.	.
CC1S/C(=N/N=C2CCC(C(C)(C)C)CC2)NC1=O (stereo unspecified)	13.6	6.1	14.1*	9.6	.	27.9*	7.6*
CCCNC(=O)c1oc2ccc3c(c2c1C)C(=O)CC(C)(C)O3	89.2*	59.2*	7.9*	14.8	-14.9	107.1*	35.6*
O=C(N/N=C/C(Br)=C/c1ccccc1)NC1CCCCC1	41.6	15.0	9.8*	26.6	.	51.4*	21.8*
COCC(=O)Nc1ccc2c(c1)C(=O)N(C)C[C@H](OC)[C@H](C)CN(CC1CCCCC1)[C@@H](C)CO2	.	.	.	.	-2.8	.	.
COc1ccc(NC(=O)c2ccccc2NC(=O)COc2ccccc2)cc1	17.1	.	-0.5	6.1	.	.	.
Cc1ccc(C(=O)NCCn2ccc3ccccc32)cc1[N+](=O)[O-]	15.7	0.3	1.3	5.5	.	.	.
COC(=O)CN1C(c2cccc(Cl)c2)=Nc2ccc(Cl)cc2C1c1ccccc1 (stereo unspecified)	-1.6	-2.5	8.5*	14.7	.	38.6*	14.6*
C[C@@H]1CN([C@H](C)CO)C(=O)CCCn2cc(nn2)CO[C@@H]1CN(C)C(=O)Nc1ccc(N2CCCCC2)cc1	.	.	.	.	-3.4	.	.
CCOc1ccc(NC(=O)c2ccccc2CO)cc1	44.7	.	0.9	2.3	?	.	.
SMILES	MITF act	Wnt act	FXN GAA850 act	AHR act	esBAF inh	GAA30 counter	FXN GAA850 conf
O=C(c1cccnc1)N1C[C@H]2[C@@H](c3ccccc31)[C@@H](CO)N2C(=O)C1CCOCC1	.	.	.	.	1.6	.	.
Cn1c(SCc2ccccc2)nc(N)c(N=O)c1=O	.	8.5	10.6*	-2.0	.	-10.1	18.8*
CN(C(=S)NC1CCCCC1)C1(c2ccccc2Cl)CCCCC1=O (stereo unspecified)	-4.5	2.9	8.8*	-2.1	.	12.9	9.2*
COc1ccc(NC(=O)c2ccco2)cc1NC(=O)c1cccs1	3.5	.	9.4*	18.1	.	22.6*	7.2
O=C(CNC1CCCCC1)Nc1cccc([N+](=O)[O-])c1	.	0.8	1.4	1.8	6.2	.	.
COc1ccc(N2C(=O)C3CCCN3C2c2cccc(Br)c2)cc1 (stereo unspecified)	.	-2.4	12.1*	0.9	1.1	18.7	8.8*
O=C(Nc1ccccc1)C1CCN(S(=O)(=O)c2ccc3c(c2)OCCO3)CC1	0.1	-1.2	0.5	1.3	.	.	.
COc1ccc(S(=O)(=O)N[C@@H]2CC[C@H](CCNC(=O)CN3CCOCC3)O[C@@H]2CO)cc1	.	.	.	.	-1.4	.	.
C[C@H]1CN([C@@H](C)CO)C(=O)c2cc(-c3ccccc3)cnc2O[C@@H]1CN(C)C(=O)c1ccccn1	.	.	.	.	-5.0	.	.
Fc1cccc(Cn2ccc(-c3ccc4c(c3)OCO4)n2)c1	.	.	9.4*	15.6	64.0*	84.2*	25.4*
O=C(C[C@@H]1CC[C@@H]2[C@H](COC[C@H](O)CN2C(=O)Nc2ccc(F)cc2)O1)NC1CCC1	.	.	.	.	-1.9	.	.
COc1ccc(-c2csc(NC(=O)C3=NN(c4ccccc4)C(=O)CC3)n2)cc1	-22.8	1.8	-3.5	10.8	.	.	.
CC(C)CCn1c(SCC(N)=O)nc2c1c(=O)n(C)c(=O)n2C	2.5	-2.1	10.9*	-1.6	-4.2	18.3	9.7*
CCOC(=O)c1sc(=S)n(Cc2ccccc2)c1C	6.8	-0.1	0.5	0.3	.	.	.
NCC[C@@H]1CC[C@H](NC(=O)c2ccccc2F)[C@H](CO)O1	.	.	.	.	2.0	.	.
C=C(C)[C@@H]1C2=CC(C(=O)OC)=C(C[C@H](C(=C)C)[C@H]3O[C@H]3C3=C[C@H]1OC3=O)O2	.	-2.2	14.5*	.	-70.9	-44.4	2.5
CC(=O)Oc1ccccc1C(=O)C=Cc1cccc([N+](=O)[O-])c1	-93.5	-5.3	16.8*	.	.	-50.5	22.0*
c1ccc2c(c1)nnn2-c1ncnc2sccc12	42.4	8.5	10.2*	22.6	16.5	93.1*	30.6*
CC(C)N=c1scc(-c2ccco2)n1/N=C/c1ccc(O)c(O)c1	18.9	.	12.3*	11.7	-82.1	68.4*	41.7*
COc1ccc(-c2cn3cccc(C)c3n2)cc1Br	49.7	35.4*	8.4*	12.3	98.9*	119.6*	37.5*
O=S(=O)(CCN1CCN(C(c2ccccc2)c2ccccc2)CC1)C(F)(F)F	-2.6	.	7.8*	-2.4	-4.6	37.5*	15.8*
CCCN1C[C@@H](C)[C@@H](OC)CN(C)C(=O)c2ccc(NC(=O)c3ccccc3)cc2OC[C@H]1C	.	.	.	.	0.5	.	.
